# PubChem BioAssay AID652162 (Broad Institute, 2013)
# Values joined by “and” are separate entries in the source; they are usually repeats but may differ in a detail not shown here. Equal entries are not always repeated. Among all 350,000 compounds or so, about 840 (0.24%) were called active. The sample holds actives, similar compounds and a random draw of the others, so the mix is not that of the screen. Values without a mark were called inactive. No stated cut-off is given here; in the data, active means inhibition above about 10%; inactive means the rest.
# Target: Toxin B (Clostridioides difficile) (UniProt P18177)
# Sequence (P18177 whole entry, looked up): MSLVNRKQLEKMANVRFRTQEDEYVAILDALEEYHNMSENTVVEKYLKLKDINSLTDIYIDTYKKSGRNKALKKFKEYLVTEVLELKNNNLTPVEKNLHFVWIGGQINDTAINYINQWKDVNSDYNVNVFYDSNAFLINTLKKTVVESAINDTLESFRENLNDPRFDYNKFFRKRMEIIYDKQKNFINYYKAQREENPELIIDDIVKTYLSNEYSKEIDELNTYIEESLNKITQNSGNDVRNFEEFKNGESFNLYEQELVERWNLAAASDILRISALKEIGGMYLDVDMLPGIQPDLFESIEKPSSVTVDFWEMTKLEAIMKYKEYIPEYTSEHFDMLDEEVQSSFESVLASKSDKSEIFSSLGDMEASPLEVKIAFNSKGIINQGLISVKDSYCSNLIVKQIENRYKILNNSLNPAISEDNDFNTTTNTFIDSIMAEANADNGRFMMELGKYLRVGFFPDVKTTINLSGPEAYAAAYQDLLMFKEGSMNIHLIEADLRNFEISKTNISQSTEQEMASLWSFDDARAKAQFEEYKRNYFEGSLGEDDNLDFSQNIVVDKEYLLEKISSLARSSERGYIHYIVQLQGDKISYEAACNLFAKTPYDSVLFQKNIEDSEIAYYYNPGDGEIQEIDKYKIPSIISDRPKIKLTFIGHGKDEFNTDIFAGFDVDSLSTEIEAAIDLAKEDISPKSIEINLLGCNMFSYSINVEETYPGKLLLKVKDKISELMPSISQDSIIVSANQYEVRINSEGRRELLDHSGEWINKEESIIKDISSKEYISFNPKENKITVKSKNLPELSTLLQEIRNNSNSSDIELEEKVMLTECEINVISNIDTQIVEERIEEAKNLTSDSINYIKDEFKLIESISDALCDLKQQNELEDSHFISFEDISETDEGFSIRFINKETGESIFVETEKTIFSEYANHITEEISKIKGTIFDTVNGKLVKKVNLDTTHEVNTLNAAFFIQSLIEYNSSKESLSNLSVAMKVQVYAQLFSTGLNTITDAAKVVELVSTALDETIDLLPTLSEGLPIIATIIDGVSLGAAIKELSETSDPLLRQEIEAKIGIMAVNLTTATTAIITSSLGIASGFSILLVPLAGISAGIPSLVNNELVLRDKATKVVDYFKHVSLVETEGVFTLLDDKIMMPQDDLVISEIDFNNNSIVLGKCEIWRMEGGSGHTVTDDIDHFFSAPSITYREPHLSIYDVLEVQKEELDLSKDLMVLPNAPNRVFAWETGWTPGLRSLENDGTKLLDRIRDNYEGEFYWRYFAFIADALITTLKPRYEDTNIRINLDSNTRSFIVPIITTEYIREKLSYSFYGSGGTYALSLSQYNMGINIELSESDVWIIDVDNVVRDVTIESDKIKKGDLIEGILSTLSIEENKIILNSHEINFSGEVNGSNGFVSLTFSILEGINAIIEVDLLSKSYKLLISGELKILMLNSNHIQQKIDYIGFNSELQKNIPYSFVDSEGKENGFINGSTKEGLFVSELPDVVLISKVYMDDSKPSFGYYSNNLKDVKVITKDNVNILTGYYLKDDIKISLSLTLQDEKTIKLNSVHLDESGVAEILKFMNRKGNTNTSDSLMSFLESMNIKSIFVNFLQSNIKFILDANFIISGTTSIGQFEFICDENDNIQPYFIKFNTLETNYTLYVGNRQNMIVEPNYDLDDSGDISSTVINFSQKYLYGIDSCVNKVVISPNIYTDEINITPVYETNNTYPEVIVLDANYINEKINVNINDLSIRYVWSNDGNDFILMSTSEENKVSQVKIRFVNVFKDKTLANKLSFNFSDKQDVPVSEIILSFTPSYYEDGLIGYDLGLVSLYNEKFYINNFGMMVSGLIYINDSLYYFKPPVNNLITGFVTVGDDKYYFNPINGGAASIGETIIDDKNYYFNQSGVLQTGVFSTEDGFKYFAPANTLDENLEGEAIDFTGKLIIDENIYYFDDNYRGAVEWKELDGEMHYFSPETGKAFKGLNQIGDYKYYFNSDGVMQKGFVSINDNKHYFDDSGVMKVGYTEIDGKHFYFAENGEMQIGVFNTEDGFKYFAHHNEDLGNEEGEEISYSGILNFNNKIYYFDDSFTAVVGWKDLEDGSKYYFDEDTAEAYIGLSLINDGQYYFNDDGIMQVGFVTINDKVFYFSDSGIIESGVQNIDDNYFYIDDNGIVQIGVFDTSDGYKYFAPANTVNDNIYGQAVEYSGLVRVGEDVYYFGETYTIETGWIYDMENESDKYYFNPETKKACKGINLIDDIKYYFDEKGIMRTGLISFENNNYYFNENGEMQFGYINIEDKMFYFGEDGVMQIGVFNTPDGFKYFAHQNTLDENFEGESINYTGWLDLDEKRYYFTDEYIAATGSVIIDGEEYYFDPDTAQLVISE
# Experiment: TcdB glycohydrolase inhibitors, primary screen, biochemical, single point, plate reader (AID 652162)
# Conditions: TcdB glycohydrolase enzymatic assay, at 9.99 µM, active compounds read high
row,SMILES,inhibition
1,C[C@H]1CN([C@@H](C)CO)S(=O)(=O)c2ccc(-c3ccccc3F)cc2O[C@H]1CN(C)C(=O)C1CC1,-0.346%
2,O=C(Cc1ccccn1)N[C@H]1CC[C@H](CCn2cc(-c3ccc(F)cc3)nn2)O[C@H]1CO,-7.26%
3,O=C(N/C(=C\c1ccc(F)cc1)C(=O)N1CCCCCC1)c1ccccc1,1.06%
4,O=C(COC(=O)c1cccnc1Cl)NC(=O)NC1CCCCC1,1.25%
5,C=CCC1=C/C(=C\c2c(N)n3nc(CC(=O)N4CCOCC4)sc3nc2=O)C=C(OC)C1=O,-3.86%
6,C[C@@H]1CCCCO[C@@H](CN(C)C(=O)NC2CCCCC2)[C@H](C)CN([C@H](C)CO)C(=O)c2cc(NC(=O)Nc3cccc4ccccc34)ccc2O1,-0.319%
7,CN1C(=O)c2cc(NC(=O)c3cccc(F)c3)ccc2OC[C@@H]2O[C@@H](CC(=O)NCC3CCCCC3)CC[C@H]21,27.1% (active) and 19.3% (active)
8,CCS(=O)(=O)Nc1ccc2c(c1)C(=O)N(C)C[C@@H](OC)[C@@H](C)CN(C(=O)COC)[C@H](C)CO2,-1.04%
9,CNC(=O)C[C@H]1CC[C@H]2[C@H](COc3ccc(NC(=O)c4cccc(F)c4)cc3C(=O)N2C)O1,-0.293% and -0.193%
10,C[C@@H]1CN([C@H](C)CO)C(=O)c2cc(-c3ccc(C(=O)N(C)C)cc3)cnc2O[C@H]1CN(C)C(=O)C1CC1,1.01%
11,Cc1ccc(-c2ccc(C3[C@H]4CNC[C@@H]3N4S(=O)(=O)c3ccccc3C)cc2)cc1 (stereo partly drawn),-0.326% and -0.213%
12,C/C=C/c1ccc2c(c1)O[C@H](CN(C)Cc1cccc(F)c1)[C@H](C)CN([C@H](C)CO)S2(=O)=O,0.906%
13,C[C@@H]1CN([C@H](C)CO)C(=O)c2cc(NC(=O)NC3CCCCC3)ccc2O[C@@H](C)CCCCO[C@H]1CN(C)C(=O)Nc1ccccc1,0.722%
14,O=C(NC[C@H]1[C@@H](c2ccccc2)[C@H](CO)N1CC1CC1)c1cccnc1,-2.13%
15,Cc1ccccc1S(=O)(=O)NCC[C@@H]1CC[C@H](NC(=O)C2CCCCC2)[C@@H](CO)O1,0.652%
16,Cc1nnc(Sc2nc3c(c(=O)[nH]c(=O)n3C)n2Cc2ccccc2)s1,-0.878%
17,CO[C@H]1O[C@H](CO)[C@@H](OC(=O)Nc2ccc(C(F)(F)F)cc2)[C@H](OC(=O)Nc2ccc3c(c2)OCO3)[C@H]1OC(=O)Nc1ccc2c(c1)OCO2,0.426%
18,CCOc1ccc(C(CC(=O)O)NC(=O)C23CC4CC(CC(C4)C2)C3)cc1OC (stereo not drawn),12.9% (active)
